# Source: ChEMBL document CHEMBL1961873, “Compounds: GSK PKIS; Assays: Nanosyn kinase panel” (2012)
# Columns and labels:
# [1] = target: T1, Serine/threonine-protein kinase D2 (Homo sapiens) (UniProt Q9BZL6); conditions: at 1 µM;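 note: mean value of PRKD2 inhibition, from the GSK PKIS screening panel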
# T1 sequence (whole entry): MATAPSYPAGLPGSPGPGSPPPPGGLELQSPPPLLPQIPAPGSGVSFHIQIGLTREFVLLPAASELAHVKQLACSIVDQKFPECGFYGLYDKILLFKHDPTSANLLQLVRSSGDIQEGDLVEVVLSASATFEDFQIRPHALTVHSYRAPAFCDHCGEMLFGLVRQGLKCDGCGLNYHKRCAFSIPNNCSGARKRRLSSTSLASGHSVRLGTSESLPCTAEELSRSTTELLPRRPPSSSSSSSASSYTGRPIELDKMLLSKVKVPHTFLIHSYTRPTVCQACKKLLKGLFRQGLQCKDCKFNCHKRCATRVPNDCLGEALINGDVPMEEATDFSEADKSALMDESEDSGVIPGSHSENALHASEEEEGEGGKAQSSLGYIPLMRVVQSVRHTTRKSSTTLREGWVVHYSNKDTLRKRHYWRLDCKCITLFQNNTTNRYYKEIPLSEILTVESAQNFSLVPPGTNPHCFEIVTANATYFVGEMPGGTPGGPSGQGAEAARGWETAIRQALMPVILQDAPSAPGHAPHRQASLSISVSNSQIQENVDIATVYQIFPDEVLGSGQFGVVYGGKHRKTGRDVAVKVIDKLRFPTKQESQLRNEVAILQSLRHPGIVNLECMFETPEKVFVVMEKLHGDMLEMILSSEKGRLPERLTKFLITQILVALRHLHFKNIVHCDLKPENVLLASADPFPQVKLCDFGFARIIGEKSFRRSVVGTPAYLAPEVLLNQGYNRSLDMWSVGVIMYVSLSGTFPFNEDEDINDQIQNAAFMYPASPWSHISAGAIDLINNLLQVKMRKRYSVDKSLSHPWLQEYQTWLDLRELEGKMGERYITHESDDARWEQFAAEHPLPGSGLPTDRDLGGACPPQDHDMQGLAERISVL
# [2] = target: T2, Serine/threonine-protein kinase D3 (Homo sapiens) (UniProt O94806); conditions: at 0.1 µM
# T2 sequence (whole entry): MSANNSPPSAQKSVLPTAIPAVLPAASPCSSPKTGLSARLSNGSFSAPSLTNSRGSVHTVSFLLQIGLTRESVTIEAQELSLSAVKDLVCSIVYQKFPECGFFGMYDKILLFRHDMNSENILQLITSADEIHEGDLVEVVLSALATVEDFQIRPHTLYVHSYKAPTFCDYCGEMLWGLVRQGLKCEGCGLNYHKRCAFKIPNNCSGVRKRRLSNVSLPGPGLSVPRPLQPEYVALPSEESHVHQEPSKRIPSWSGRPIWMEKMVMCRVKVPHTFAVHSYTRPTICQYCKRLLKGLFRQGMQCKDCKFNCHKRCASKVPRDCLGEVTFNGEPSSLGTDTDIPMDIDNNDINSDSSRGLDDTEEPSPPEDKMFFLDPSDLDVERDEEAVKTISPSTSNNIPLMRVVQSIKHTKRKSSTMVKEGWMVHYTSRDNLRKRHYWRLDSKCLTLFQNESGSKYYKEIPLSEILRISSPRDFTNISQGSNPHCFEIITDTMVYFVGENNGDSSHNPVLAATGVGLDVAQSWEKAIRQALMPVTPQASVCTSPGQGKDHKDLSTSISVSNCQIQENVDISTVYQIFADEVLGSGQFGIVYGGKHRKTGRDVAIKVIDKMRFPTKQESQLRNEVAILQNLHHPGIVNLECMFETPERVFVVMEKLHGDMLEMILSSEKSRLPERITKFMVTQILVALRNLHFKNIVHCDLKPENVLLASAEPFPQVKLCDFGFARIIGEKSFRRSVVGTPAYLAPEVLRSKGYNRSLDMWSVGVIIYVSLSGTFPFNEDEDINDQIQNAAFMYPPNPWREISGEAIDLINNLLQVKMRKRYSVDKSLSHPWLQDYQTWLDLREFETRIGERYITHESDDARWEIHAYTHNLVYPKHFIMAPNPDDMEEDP
# [3] = target: T2, Serine/threonine-protein kinase D3 (Homo sapiens); conditions: at 1 µM
# [4] = target: T3, cGMP-dependent protein kinase 1 (Homo sapiens) (UniProt Q13976); conditions: at 0.1 µM
# T3 sequence (whole entry): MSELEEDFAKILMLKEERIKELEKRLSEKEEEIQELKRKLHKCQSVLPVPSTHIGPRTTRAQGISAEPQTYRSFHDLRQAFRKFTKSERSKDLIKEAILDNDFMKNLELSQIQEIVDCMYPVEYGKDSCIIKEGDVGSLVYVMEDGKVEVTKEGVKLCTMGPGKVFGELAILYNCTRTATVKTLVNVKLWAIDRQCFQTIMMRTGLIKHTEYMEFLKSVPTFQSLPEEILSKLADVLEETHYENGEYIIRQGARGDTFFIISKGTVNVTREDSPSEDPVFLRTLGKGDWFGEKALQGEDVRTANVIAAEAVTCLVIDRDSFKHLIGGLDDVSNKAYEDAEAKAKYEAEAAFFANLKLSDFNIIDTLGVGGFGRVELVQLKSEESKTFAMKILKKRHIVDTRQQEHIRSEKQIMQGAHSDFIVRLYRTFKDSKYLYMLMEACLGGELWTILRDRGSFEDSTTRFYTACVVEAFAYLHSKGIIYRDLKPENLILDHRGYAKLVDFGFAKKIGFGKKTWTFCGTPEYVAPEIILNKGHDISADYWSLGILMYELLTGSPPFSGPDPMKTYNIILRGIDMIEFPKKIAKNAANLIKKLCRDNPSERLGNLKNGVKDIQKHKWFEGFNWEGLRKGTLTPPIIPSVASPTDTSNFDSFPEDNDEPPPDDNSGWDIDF
# [5] = target: T3, cGMP-dependent protein kinase 1 (Homo sapiens); conditions: at 1 µM
# [6] = target: T4, cGMP-dependent protein kinase 2 (Homo sapiens) (UniProt Q13237); conditions: at 0.1 µM
# T4 sequence (whole entry): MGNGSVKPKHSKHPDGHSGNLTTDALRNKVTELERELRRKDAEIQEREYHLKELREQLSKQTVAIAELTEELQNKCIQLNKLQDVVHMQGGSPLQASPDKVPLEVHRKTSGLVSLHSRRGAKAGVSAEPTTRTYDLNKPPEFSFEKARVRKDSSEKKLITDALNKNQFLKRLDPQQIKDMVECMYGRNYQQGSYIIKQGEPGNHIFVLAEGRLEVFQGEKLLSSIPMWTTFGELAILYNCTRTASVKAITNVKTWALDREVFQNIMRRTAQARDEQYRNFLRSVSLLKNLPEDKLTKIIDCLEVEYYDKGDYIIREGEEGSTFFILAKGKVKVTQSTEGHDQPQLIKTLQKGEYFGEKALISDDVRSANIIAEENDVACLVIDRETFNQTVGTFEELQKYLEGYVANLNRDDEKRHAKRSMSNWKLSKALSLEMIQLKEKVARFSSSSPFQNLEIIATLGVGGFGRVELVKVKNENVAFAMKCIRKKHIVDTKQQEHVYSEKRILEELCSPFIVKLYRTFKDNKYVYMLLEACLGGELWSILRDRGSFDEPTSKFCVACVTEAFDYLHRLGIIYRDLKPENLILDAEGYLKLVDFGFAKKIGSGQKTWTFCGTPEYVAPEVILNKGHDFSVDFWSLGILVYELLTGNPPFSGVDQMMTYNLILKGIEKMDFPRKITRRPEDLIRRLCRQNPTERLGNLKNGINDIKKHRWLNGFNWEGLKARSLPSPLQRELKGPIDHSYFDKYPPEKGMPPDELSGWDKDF
# [7] = target: T4, cGMP-dependent protein kinase 2 (Homo sapiens); conditions: at 1 µM
# [8] = target: T5, cAMP-dependent protein kinase catalytic subunit PRKX (Homo sapiens) (UniProt P51817); conditions: at 0.1 µM
# T5 sequence (whole entry): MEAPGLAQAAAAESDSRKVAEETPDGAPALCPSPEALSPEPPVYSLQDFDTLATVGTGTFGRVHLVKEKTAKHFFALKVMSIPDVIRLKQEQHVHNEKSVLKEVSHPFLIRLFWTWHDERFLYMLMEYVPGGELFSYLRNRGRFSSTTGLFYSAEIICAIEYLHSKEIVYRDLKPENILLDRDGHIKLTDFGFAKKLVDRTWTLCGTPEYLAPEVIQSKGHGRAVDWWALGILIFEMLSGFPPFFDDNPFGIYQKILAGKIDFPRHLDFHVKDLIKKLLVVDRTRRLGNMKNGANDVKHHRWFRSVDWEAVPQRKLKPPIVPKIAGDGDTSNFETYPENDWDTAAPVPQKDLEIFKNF
# [9] = target: T5, cAMP-dependent protein kinase catalytic subunit PRKX (Homo sapiens); conditions: at 1 µM
# [10] = target: Rho-associated protein kinase 1 (Homo sapiens) (UniProt Q13464); conditions: at 0.1 µM;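 note: values are mean percent inhibition of ROCK1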
# Chain of Rho-associated protein kinase 1 (Homo sapiens) (Q13464 2-1354 limits assumed): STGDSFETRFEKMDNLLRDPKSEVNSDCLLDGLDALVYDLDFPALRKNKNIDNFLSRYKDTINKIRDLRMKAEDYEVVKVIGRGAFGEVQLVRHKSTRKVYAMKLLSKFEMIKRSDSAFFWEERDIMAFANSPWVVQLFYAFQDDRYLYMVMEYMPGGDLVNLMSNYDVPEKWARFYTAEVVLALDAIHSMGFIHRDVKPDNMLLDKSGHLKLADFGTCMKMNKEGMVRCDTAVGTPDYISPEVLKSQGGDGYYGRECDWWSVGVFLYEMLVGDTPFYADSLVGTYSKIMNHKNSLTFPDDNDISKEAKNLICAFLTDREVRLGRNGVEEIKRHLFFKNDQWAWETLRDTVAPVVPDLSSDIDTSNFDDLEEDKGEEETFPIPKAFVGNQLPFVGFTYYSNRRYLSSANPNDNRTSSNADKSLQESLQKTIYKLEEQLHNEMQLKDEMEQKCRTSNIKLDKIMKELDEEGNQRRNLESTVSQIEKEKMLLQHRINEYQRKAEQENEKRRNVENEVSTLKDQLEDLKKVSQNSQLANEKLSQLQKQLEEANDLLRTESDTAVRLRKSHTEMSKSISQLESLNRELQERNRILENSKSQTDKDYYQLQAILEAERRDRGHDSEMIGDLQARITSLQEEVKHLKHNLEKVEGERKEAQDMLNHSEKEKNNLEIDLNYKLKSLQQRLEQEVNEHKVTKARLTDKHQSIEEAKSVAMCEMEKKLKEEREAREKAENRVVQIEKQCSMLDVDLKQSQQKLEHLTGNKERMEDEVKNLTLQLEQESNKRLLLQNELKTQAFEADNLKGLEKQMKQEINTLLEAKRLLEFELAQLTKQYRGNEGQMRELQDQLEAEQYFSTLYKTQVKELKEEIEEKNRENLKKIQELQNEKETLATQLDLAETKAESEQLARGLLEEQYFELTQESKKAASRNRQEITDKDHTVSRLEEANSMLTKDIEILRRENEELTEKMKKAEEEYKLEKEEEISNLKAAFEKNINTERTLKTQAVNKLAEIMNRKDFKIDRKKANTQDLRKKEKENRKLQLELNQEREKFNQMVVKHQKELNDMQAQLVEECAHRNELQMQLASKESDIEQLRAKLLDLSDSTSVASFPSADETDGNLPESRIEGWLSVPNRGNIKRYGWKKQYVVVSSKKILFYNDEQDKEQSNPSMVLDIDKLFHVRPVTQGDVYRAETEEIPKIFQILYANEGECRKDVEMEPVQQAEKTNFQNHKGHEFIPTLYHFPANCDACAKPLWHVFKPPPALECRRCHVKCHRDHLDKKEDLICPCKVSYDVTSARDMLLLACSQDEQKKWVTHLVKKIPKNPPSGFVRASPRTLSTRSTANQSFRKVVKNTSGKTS
SMILES,inhibition [1] [%],inhibition [2] [%],inhibition [3] [%],inhibition [4] [%],inhibition [5] [%],inhibition [6] [%],inhibition [7] [%],inhibition [8] [%],inhibition [9] [%],inhibition [10] [%]
Cc1ccc(C(=O)NC2CCC2)cc1-c1ccc(C(=O)NCC2CC2)cc1,2.79,2.86,2.6,3.87,3.84,1.07,3.54,1.55,-0.61,1.21
Clc1ccc(CNc2nccc(-c3cnn4ncccc34)n2)cc1,5.34,0.83,3.93,2.07,6.09,-0.17,3.68,0.56,1.41,0.21
COc1ccc(C2=C(N3CCc4ccccc43)C(=O)NC2=O)cc1,7.9,4.84,8.41,1.67,6.23,1.42,4.94,2.47,2.49,0.56
O=C(Nc1n[nH]c2nc(-c3ccco3)ccc12)C1CC1,1.79,0.02,1.55,2.2,4.23,0.68,3.61,2.71,3.87,1.29
Fc1ccc(-c2ncn(CCCN3CCOCC3)c2-c2ccncc2)cc1,3.09,1.63,2.8,0.4,0.29,0.94,0.26,-0.21,-1.38,1.06
c1ccc(Oc2ccc(Nc3ncc(-c4ccccc4)o3)cc2)cc1,3.8,2.14,3.61,2.21,3.15,1.21,3.1,2.99,6.18,3.48
Fc1ccc(-c2ncn(C3CCNCC3)c2-c2ccnc(Oc3ccc(Oc4ccccc4)cc3)n2)cc1,5.64,5.21,7.01,4.81,7.25,3.21,4.62,2.43,3.21,2.39
COc1ccc(-c2ccc3c(NC(=O)C4CC4)n[nH]c3n2)cc1,1.69,1.45,1.7,1.26,1.97,0.63,0.65,1.66,3.81,0.53
CN1CCN(CCCNc2nc3ccc(Oc4ccc(NC(=O)Nc5cc(C(F)(F)F)ccc5F)cc4)cc3[nH]2)CC1,-0.73,-2.59,-1.97,3.15,3.23,3.62,2.7,2.54,1.08,1.94
CN(C)CCCNc1nccc(-c2c(-c3ccc(F)cc3)nn3cc(C(F)(F)F)ccc23)n1,0.34,-1.49,-0.32,1.15,3.76,1.88,3.07,1.15,-0.47,0.76
C/C(Nc1ccc(S(N)(=O)=O)cc1)=C1/C(=O)Nc2ccccc21,11.3,-0.08,9.13,0.96,3.66,0.21,8.25,1.97,4.84,2.38
CCC(=O)Nc1ccc(C)c(-c2ccc(C(=O)NCC3CC3)cc2)c1,0.39,2.64,2.11,2.33,2.99,1.03,3.23,0.64,1.66,2.95
COc1cccc(/C=N/Nc2ncnc3c2cnn3-c2cccc(OC)c2)c1,1.36,3.64,2.93,3.82,4.05,1.19,3.17,0.44,1.94,2.52
COc1cc(Nc2ncc3c(C)nc(-c4cccc(Oc5ccccc5)c4)n3n2)cc(OC)c1OC,3,1.74,3.77,1.98,2.3,1.18,2.71,1.26,-0.03,1.05
COc1cc2ncn(-c3cc(OCCc4ccccc4)c(C(N)=O)s3)c2cc1OC,4.84,3.76,4.36,2.33,4.13,1.3,2.13,0.24,-4.15,0.26
CCS(=O)(=O)c1ccc(OC)c(Nc2ncc(-c3cccc(-c4ccccc4F)c3)o2)c1,1.19,1.19,1.54,0.11,3.03,1.57,2.1,0.93,0.98,-2.02
CS(=O)(=O)CCNCc1cc(-c2cc3c(Nc4ccc(OCc5cccc(F)c5)c(Cl)c4)ncnc3s2)cs1,4.68,4.68,5.41,4.85,8.33,3.09,4.67,1.65,2.04,3.25
